Among all 200,000 compounds or so, about 80 (0.04%) were called active. The list comes from a sample in which actives are over-represented; it also holds similar structures and randomly drawn compounds. Values without a mark were called inactive.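 The calls were made as follows: active = activation above the mean across all tested compounds plus 3 SD, cutoff set per campaign (cut at about 5.5% in these data); inactive = the rest.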
experiment: Hsp70 transcriptional activators, primary screen, cell-based, HeLa, Hsp70 promoter luciferase, luminescence, 10 µM (AID 1203); details: HeLa Hsp70 promoter luciferase reporter, at 10 µM, stronger effect = higher value, scaled: vehicle 0, proteasome-inhibitor control 100%;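 also: 100% = MG132 at 30 µM as the positive control and 0% = DMSO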

| SMILES | activation |
| --- | --- |
| Cc1ccccc1NC(=O)Cn1c(=O)n(CC2CCCO2)c(=O)c2ccccc21 (stereo unspecified) | -0.17% |
| O=C(Nc1nc(-c2cccnc2)cs1)c1ccccc1F | 0.2% |
| CCSC1=NCCN1S(=O)(=O)c1ccc(F)cc1 | -0.26% |
| O=C(NNC(=S)Nc1ccc(Br)cc1Cl)c1ccco1 | -0.21% |
| Cc1cc(C(=O)NNC(=O)c2cccc(S(=O)(=O)N3CCOCC3)c2)c2ccccc2n1 | -0.21% |
| COc1ccc(NC(=S)Nc2ccccc2Cl)cn1 | -0.12% |
| CC(Oc1ccccc1)C(=O)NN1Cc2ccccc2C1=N (stereo unspecified) | -0.3% |
| COc1ccc(/C=N/N=C/c2c[nH]c(=O)c(C#N)c2Nc2ccccc2)cc1 | -0.38% |
| C=CCN(c1ccc(Cl)cc1)S(=O)(=O)c1cccc(C(=O)OCC(=O)N(C)C)c1 | -0.3% |
| COc1ccc(C(=O)CSc2nnnn2C)c(OC)c1 | 0.02% |
| OCCC1CN(Cc2ccc3nsnc3c2)CCN1C1CCCCC1 (stereo unspecified) | -0.14% |
| Cc1ccc(-c2ccc(/C=N/NC(=O)CN3CCOCC3)o2)cc1[N+](=O)[O-] | -0.19% |
| CC(C)C(=O)Nc1c(O)c2ccccc2[nH]c1=O | -0.15% |
| NC(=O)c1ccc(NC(=O)COC(=O)c2c3c(nc4ccccc24)/C(=C\c2ccc4c(c2)OCO4)CCC3)cc1 | -0.43% |
| CC(C)Oc1ccccc1C(=O)NC(CO)C(=O)O (stereo unspecified) | 0.09% |
| COCCNC(=S)N(Cc1cccnc1)Cc1ccc(OC)c(OC)c1 | -0.35% |
| Cc1cc(C)n2nc(SCC(=O)NC(=O)NCc3ccco3)nc2n1 | -0.06% |
| CCNc1nc(NC(C)C)nc(N2CC(=O)N(CC(=O)OCC)C2=N)n1 | -0.19% |
| CCc1ccccc1NC(=O)CN(C)C(=O)COc1ccc(C)nc1[N+](=O)[O-] | -0.28% |
| Fc1cccc(Cc2noc(CN3CCN(c4cnccn4)CC3)n2)c1 | 0.1% |
| O=C(CC(=O)N/N=C\c1ccc(F)cc1)NCCc1ccccc1 | -0.23% |
| CCC(C)(C(=O)Nc1ccccc1C)N(C(=O)CNC(C)=O)c1ccc(C)cc1 (stereo unspecified) | -0.25% |
| Cc1ccc(Cl)c(NC(=O)CN(C)CC(=O)Nc2ccc(F)c(F)c2F)c1Cl | -0.39% |
| CC(=O)Nc1ccc(OCC(=O)NCc2ccc(C)cc2)cc1 | -0.17% |

| SMILES | activation |
| --- | --- |
| Cc1cc(C)c(OCCN2CC(C)OC(C)C2)c(Br)c1 (stereo unspecified) | -0.19% |
| NC(=O)C[C@@H]1NC(=O)CNC(=O)c2cc([N+](=O)[O-])cc(I)c2NCCC(C(N)=O)NC1=O (stereo partly specified) | 0.03% |
| CCN(CC)Cc1nc2sc(C)c(C)c2c(=O)[nH]1 | -0.4% |
| CCCC1CCC(=NNC(=S)NCCc2ccccc2)CC1 (stereo unspecified) | -0.28% |
| COCCn1c(C)cc(C(=O)CSc2nc3ccccc3c(=O)n2C(C)COC)c1C (stereo unspecified) | 8.58% (active) |
| O=C(O)c1n[nH]nc1-c1ccccc1 | -0.44% |
| CN1CCN(c2nc(Nc3ccc(O)cc3)nc3ccccc23)CC1 | -0.02% |
| Cn1c(=O)cc(OCC(=O)N2CCN(c3ccccc3F)CC2)c2ccccc21 | 0.82% |
| Cc1nc(S(=O)(=O)c2ccc(Br)cc2)nc2c1CCC2 | -0.24% |
| Cc1cccc(NC(=S)Nc2ccc3cn[nH]c3c2)c1 | -0.39% |
| COc1ccc(/C=C/C(=O)Nc2ccc(C34CC5CC(CC(O)(C5)C3)C4)cc2)cc1OC | 0.8% |
| Cc1cc(C)cc(NC(=O)c2cccc(NC(=O)C3C4CC5OC(=O)C3C5C4)c2)c1 (stereo unspecified) | 0.09% |
| C/C(CC(=O)Nc1cccc(F)c1)=N\NC(=O)C(=O)NC1CCCCC1 | -0.18% |
| CC(=C/c1ccccc1)/C=N/NC(=O)c1cc(C)oc1C | 0% |
| CCOC(=O)NN1C(=O)c2ccccc2NC1c1cccc(O)c1 (stereo unspecified) | -0.06% |
| COc1ccc2c(CC(=O)OCC(=O)Nc3ccccc3[N+](=O)[O-])coc2c1 | -0.38% |
| CCCC(C)C(=O)NCc1ccncc1 (stereo unspecified) | 0.15% |
| CCOC(=O)c1c(NC(=S)NC(=O)/C=C/c2cccs2)sc(C)c1C | -0.28% |
| COc1cccc(OCc2cc(/C=N/NC(=O)c3nc(Cl)c(Cl)c(N)c3Cl)ccc2OC)c1 | -0.07% |
| O=C(Nc1ccccc1Cl)/C(Cl)=C(\Cl)S(=O)c1ccccc1 (stereo unspecified) | 26.1% (active) |
| COc1cccc(-c2nn(-c3ccccc3)cc2/C=C(\C#N)C(=O)NCCCn2ccnc2)c1 | -0.06% |
| O=C(COC(=O)c1cc([N+](=O)[O-])ccc1NCc1ccccc1)NC1CCCCC1 | -0.39% |
| CCn1cc(C(=O)Nc2cc(C)ccc2C)c(=O)c2ccc(C)nc21 | -0.16% |
| O=Cc1cn(Cc2ccccc2)nc1-c1cccnc1 | -0.04% |

| SMILES | activation |
| --- | --- |
| CCOc1ccc(-c2n[nH]c(C)c2-c2ccccn2)c(O)c1 | -0.39% |
| NS(=O)(=O)c1ccc(CCNC(=S)Nc2ccc(S(N)(=O)=O)cc2)cc1 | 0.04% |
| COc1ccc(CS(=O)/C(Cl)=C(/Cl)C(=O)Nc2ccc(OC)nc2)cc1 (stereo unspecified) | 20% (active) |
| NNC(=O)c1cnn(-c2ccccc2)c1C(F)(F)F | 0.08% |
| CSCCC(NC(=O)COc1ccccc1)C(=O)Nc1ccc(C)cc1 (stereo unspecified) | -0.22% |
| O=C(COC(=O)CCc1ccc(S(=O)(=O)N2CCOCC2)cc1)Nc1cccc(Cl)c1 | -0.33% |
| NS(=O)(=O)c1cccnc1Nc1cccc(Cl)c1 | 0.75% |
| O=C(CC1C(=O)NCCN1Cc1ccc(-c2ccccc2)cc1)NCc1ccncc1 (stereo unspecified) | -0.07% |
| CCOc1ccc(C(CC(=O)O)n2cnnn2)cc1OC (stereo unspecified) | -0.16% |
| OCCC1CN(Cc2cccc(O)c2)CCN1CCc1ccccc1 (stereo unspecified) | 0.03% |
| NS(=O)(=O)c1ccc(N=Cc2ccc(Br)s2)cc1 | -0.31% |
| Cc1ccc(N(Cc2cc3ccccc3[nH]c2=O)C(=O)c2cccs2)cc1 | -0.18% |
| COc1ccc(CNC(=O)C2CCN(S(C)(=O)=O)CC2)cc1 | -0.22% |
| CN1CCN(C(=O)CCc2nc(-c3ccc(Cl)cc3)no2)CC1 | -0.33% |
| CCC(=O)NC(Nc1cc(C)ccn1)(C(F)(F)F)C(F)(F)F | -0.11% |
| O=C(COc1ccc(Cl)cc1[N+](=O)[O-])N1CCCCC1 | 0.04% |
| OCCC1CN(Cc2cnc(-c3ccccc3)s2)CCN1CCc1ccccc1 (stereo unspecified) | 0.55% |
| CCNC(=O)NNC(=O)C1CC(c2cccs2)=NO1 (stereo unspecified) | -0.44% |
| COc1ccc(N(CC(=O)Nc2ccc(C)cc2C)S(=O)(=O)c2ccccc2[N+](=O)[O-])c(OC)c1 | -0.09% |
| CNC(=S)N1CCN(c2ccccn2)CC1 | 0.23% |
| COc1ccc(NC(=S)NCCNC(C)=O)cc1 | 0.67% |
| COc1ccc(NC(=O)CSc2nnc(-c3ccccc3F)n2C2CC2)cc1S(N)(=O)=O | -0.2% |
| CCOc1ccc(N2CC(C(=O)NCCN3C(=O)S/C(=C\c4cccnc4)C3=O)CC2=O)cc1 (stereo unspecified) | -0.14% |
| O=C(Nc1cccc(Cl)c1)Nc1ccccc1NS(=O)(=O)c1cccs1 | -0.23% |

| SMILES | activation |
| --- | --- |
| Cc1cccc(OCC(O)CN2CCN(CCN3C(=O)c4cccc5cccc(c45)C3=O)CC2)c1C (stereo unspecified) | -0.21% |
| Cc1ccc(CN2CCN(Cc3cccc(C)n3)CC2CCO)cc1 (stereo unspecified) | 0.01% |
| CC(NC(=S)Nc1ccc(OC(F)F)cc1)c1ccc(F)cc1 (stereo unspecified) | -0.29% |
| CCOC(=O)c1c(CN(C)C)n(-c2ccccc2)c2cc(Br)c(O)cc12 | -0.03% |
| CCN(CC)C(=O)C(=O)Nc1cccc(Br)c1 | -0.16% |
| Cc1ccc(NC(=S)N(CCCN2CCCC2)Cc2cccn2Cc2ccc(Cl)cc2)cc1 | 0.2% |
| C/C(=N\Nc1ncc(Cl)cc1Cl)c1cccs1 | -0.17% |
| COc1ccc2c(c1)CCC/C2=N\OC(=O)c1ccccc1F | 0.09% |
| O=C1NC2(CCCCCC2)C(=O)N1CCS(=O)(=O)Oc1ccccc1 | -0.27% |
| O=C(CN1C(=O)NC2(CCCC2)C1=O)NCC1CCCO1 (stereo unspecified) | 0.18% |
| OCCC1CN(Cc2ccccc2-c2ccco2)CCN1Cc1ccsc1 (stereo unspecified) | -0.08% |
| Cc1ccc(N2C(=O)C(NC(=O)c3c(F)cccc3F)(C(F)(F)F)C3=C2CC(C)(C)CC3=O)cc1 (stereo unspecified) | -0.33% |
| CC(OC(=O)c1ccccc1OCc1ccc(Cl)cc1)C(N)=O (stereo unspecified) | -0.14% |
| C/C(=N\NC(=O)CCn1nc(C)cc1C)C(C)(C)C | -0.13% |
| CC(=O)Nc1nc2ccccc2n1Cc1ccc(C)cc1 | -0.13% |
| COc1ccc(C(CC(=O)c2ccccc2)S(=O)(=O)c2ccccc2)cc1 (stereo unspecified) | -0.26% |
| Cc1ccccc1N1C(=O)C(Oc2ccc(Cl)cc2)C1CNCC1CCCO1 (stereo unspecified) | -0.08% |
| Cc1ccc(CN2CCN(Cc3ccc4ncccc4c3)CC2CCO)cc1 (stereo unspecified) | -0.4% |
| COc1ccc(Cn2c(=O)cc(C)[nH]c2=S)cc1 | 0.13% |
| CN(C)C(=O)N1CCNCC1 | -0.1% |
| CCCC(C)C(=O)OCC(=O)Nc1c(Br)cc(C)cc1Br (stereo unspecified) | -0.19% |
| CC(OC(=O)c1ccccc1N1C(=O)C2C3CCC(C3)C2C1=O)C(=O)c1ccccc1 (stereo unspecified) | -0.1% |
| CCOC(=O)c1cnc2c(c(C)nn2CC)c1Cl | -0.38% |
| O=C(/C=C/Sc1ncn[nH]1)c1ccc(Cl)cc1 | 26.9% (active) |

— PubChem BioAssay AID1203 (The Scripps Research Institute Molecular Screening Center, 2008)
